From ChEMBL document CHEMBL1201862, “PubChem BioAssay data set” (2004) come the findings set out here.

Screen size: about 400,000 compounds; about 2,100 (0.53%) were called active. Another 14% or so got no clear call; they are omitted. The rule behind the calls is not given here. What follows is part of a selection rich in actives, with near analogues and random picks from the rest.

Sequence of Ataxin-2 (Homo sapiens) (Q99700 whole entry): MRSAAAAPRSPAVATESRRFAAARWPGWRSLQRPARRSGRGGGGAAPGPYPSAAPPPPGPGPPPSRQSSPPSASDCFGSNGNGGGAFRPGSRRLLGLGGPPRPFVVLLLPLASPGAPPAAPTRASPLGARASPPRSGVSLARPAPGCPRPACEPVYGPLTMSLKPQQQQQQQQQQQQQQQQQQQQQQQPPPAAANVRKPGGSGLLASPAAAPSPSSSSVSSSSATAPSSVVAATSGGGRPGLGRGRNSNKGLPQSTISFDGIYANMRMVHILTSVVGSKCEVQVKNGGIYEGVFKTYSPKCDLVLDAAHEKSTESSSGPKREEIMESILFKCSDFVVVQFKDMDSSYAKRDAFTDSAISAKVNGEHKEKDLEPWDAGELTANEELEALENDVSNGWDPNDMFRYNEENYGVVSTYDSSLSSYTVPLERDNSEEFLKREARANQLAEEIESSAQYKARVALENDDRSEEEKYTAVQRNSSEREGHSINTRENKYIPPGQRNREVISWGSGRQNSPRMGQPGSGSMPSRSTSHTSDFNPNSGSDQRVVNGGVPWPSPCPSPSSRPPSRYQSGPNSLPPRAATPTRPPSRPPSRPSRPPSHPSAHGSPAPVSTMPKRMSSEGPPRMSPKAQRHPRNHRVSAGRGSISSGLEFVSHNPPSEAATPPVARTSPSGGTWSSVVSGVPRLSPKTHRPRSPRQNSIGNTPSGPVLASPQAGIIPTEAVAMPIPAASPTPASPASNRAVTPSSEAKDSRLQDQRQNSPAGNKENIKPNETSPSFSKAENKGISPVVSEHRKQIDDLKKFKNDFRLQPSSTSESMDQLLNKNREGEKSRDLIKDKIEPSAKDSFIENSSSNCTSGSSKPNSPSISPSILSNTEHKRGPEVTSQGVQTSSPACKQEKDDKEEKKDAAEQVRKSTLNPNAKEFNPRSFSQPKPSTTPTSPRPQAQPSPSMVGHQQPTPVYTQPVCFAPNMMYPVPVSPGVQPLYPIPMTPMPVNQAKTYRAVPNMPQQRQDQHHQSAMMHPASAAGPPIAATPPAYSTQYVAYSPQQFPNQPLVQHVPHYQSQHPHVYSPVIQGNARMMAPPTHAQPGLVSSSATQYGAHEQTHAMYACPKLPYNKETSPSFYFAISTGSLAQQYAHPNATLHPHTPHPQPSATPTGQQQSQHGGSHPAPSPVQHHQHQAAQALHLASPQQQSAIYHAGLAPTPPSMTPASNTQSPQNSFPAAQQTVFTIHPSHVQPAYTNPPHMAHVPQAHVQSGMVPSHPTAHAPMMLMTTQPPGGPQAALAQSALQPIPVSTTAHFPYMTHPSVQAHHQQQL

The experiment concerns the target Ataxin-2 (Homo sapiens) (UniProt Q99700). The experiment can be described thus: qHTS for Inhibitors of ATXN expression. Type of experiment: functional. On the technique in general: In qHTS, concentration-response curves come from the screen itself.
Turning to `Cn1c(C(=O)NCCN2CCOCC2)cc2c(=O)n3ccccc3nc21`, the Potency entry is “inactive”.
Next, `CS(=O)(=O)c1ncc(Cl)c(C(=O)N(Cc2ccc(Cl)cc2)Cc2ccco2)n1`: 6.31 µM (active); `Cc1c(CC(=O)N2CCN(C(=O)C3COc4ccccc4O3)CC2)c(=O)oc2cc(O)cc(O)c12` (stereo unspecified): “inactive”.
As for `O=C(NCCCn1ccnc1)C(=O)NCC1OCCN1S(=O)(=O)c1ccc(F)cc1` (stereo unspecified), the Potency entry was “inactive”.
With `COc1ccc(/C=C/C(=O)Nc2ccc(S(=O)(=O)N3CCOCC3)cc2)c(OC)c1`, the Potency entry is “inactive”.
Turning to `Cn1c(=O)n(Cc2ccc(Br)cc2)c2ccccc21`, the Potency entry is “inactive”.
Take `CC1(Cc2cc(Cl)ccc2C(F)(F)F)C(=O)Nc2ccc(-c3ccc(F)c(Cl)c3)cc21` (stereo unspecified): the Potency is 28.2 µM (active).
Next, `Cc1cccn2c(=O)c3cc(C(=O)NC(C)c4ccccc4)c(=N)n(CCOCCO)c3nc12` (stereo unspecified): “inactive”; `COc1ccc(Cn2c(C(=O)O)c(CNCCc3cc(OC)ccc3OC)c3ccc(C)cc32)cc1`: 22.4 µM (active); `CCOC(=O)c1cc2c(=O)n3ccccc3nc2n(Cc2ccco2)/c1=N/C(=O)c1ccc(OC)cc1OC`: “inactive”.
`Cc1csc(N=C(S)Nc2cccc(Cl)c2)n1`: the Potency was 25.1 µM (active).
In the case of `O=C(COC(=O)Cc1ccsc1)NNC(=O)c1ccccc1`, the Potency entry was “inactive”.
With `CCc1cc(=O)oc2c(CNCc3ccccc3F)c(O)c(Cl)cc12`, the Potency entry was “inactive”.
In the case of `O=c1oc2c3c4c(cc2c2c1CCC2)OCCN4CCC3`, the Potency entry was “inactive”.
Regarding `OC(c1cccc(Cl)c1)c1nc(-c2ccc(Oc3ccccc3)cc2)c[nH]1` (stereo unspecified), the Potency is 39.8 µM (active).
For the compound `O=C(CCl)N1CCN(S(=O)(=O)c2ccc3ccccc3c2)CC1`, the Potency is 39.8 µM (active).
`Cc1ccc(N=C(S)NCCc2c[nH]c3ccccc23)c(C)c1`: the Potency entry is “inactive”.
With `COc1ccc(C)cc1NC(=O)CN(C)S(=O)(=O)c1ccc2c(c1)CC(C)N2C(C)=O` (stereo unspecified), the Potency entry is “inactive”.
In the case of `Cc1ccc2cc(C#N)c(NCCN=C(S)NCCCN3CCOCC3)nc2c1`, the Potency result is “inactive”.
As to `Oc1ncnc(O)c1C(c1ccc(F)cc1)c1c(O)ncnc1O`, the Potency result was “inactive”.
As to `CCOC(=O)c1sc(-c2ccc(Cl)cc2)nc1O`, the Potency result was “inactive”.
On to `COc1ccc(/C=C2\CCC/C(=C\C=N\N(C)C)C2=O)cc1`, for which the Potency is 11.2 µM (active).
Next, `Cc1ccc(/C=N/N2CCCCC2)o1`: “inactive”; `CN(C)c1c2ccccc2nc2c(F)c(F)c(F)c(F)c12`: “inactive”.
Take `Cc1csc(SCC(=O)NC(=O)NC(C)(C)C)n1`: the Potency result is “inactive”.
Consider `Cc1cc(=O)oc2c(CN3CC(C)OC(C)C3)c(O)c(Cl)cc12` (stereo unspecified), for which the Potency entry is “inactive”.
As for `CCOc1ccc(C(=O)C2=C(O)C(=O)N(c3ncccn3)C2c2ccc(C)cc2)cc1` (stereo unspecified), the Potency entry is “inactive”.
In the case of `Cc1cccc(NC(=O)c2nc(S(=O)(=O)Cc3ccccc3)ncc2Cl)c1`, the Potency is 35.5 µM (active).
Next, `ClCc1nc2ccccc2n1Cc1ccccc1`: “inactive”; `CC(=O)N1CCc2ccc(S(=O)(=O)N3CCc4ccccc43)cc21`: “inactive”; `Cc1c(-c2ccccc2)cnc2c(C)cccc12`: “inactive”.
`Oc1c(Cl)cc(Cl)cc1/C=N/c1nc(-c2ccc(Cl)cc2)cs1`: the Potency entry is “inactive”.
Next, `O=C(N/N=C/c1sc(N2CCOCC2)nc1-c1ccccc1)c1ccccc1Cl`: “inactive”; `Nc1nc(Br)c2ccccc2c1-c1ccccc1`: “inactive”.
As to `O=C(Nc1nc2n(n1)C(c1ccc(F)cc1)C=C(c1ccccc1)N2)c1ccc(Cl)cc1` (stereo unspecified), the Potency entry is “inactive”.
For `CCc1ccc2c(c1)/C(=C/C(=O)c1cccs1)C(=O)N2`, the Potency was 20 µM (active).
For `COC(=O)c1cc(-c2ccc(Br)cc2)c2c(=O)n(C)c(=O)n(C)c2n1`, the Potency result is “inactive”.
In the case of `CC(C)(C)C(CN1CCCC1)OC(=O)c1ccccc1` (stereo unspecified), the Potency entry was “inactive”.
As for `CN(Cc1ccccc1OCCO)CC1CCCN(CCc2ccc(Cl)cc2)C1` (stereo unspecified), the Potency entry was “inactive”.
The result for `Cc1cc2nn(-c3ccc(Cl)cc3)nc2cc1N` reads “inactive”; that for `O=C(CCl)NN1C(=O)NC(c2ccccc2)(c2ccccc2)C1=O`, 26.7 µM (active).
With `O=c1cc(-c2ccccc2)c2ccc(O)cc2o1`, the Potency result was “inactive”.
For the compound `O=C(N/N=C/c1c[nH]c2ccccc12)c1cc(-c2ccc(-c3ccccc3)cc2)[nH]n1`, the Potency was 39.8 µM (active).
For `CCOc1ccc(Cl)cc1S(=O)(=O)N1CCC(C(=O)NC2CC2)CC1`, the Potency result was “inactive”.
In the case of `COc1ccccc1C1CN(c2ccc(F)cc2F)N=C1c1cccs1` (stereo unspecified), the Potency entry was “inactive”.
In the case of `Cc1ccc(S(=O)(=O)N2CCCC(CCC(=O)NCc3ccccc3F)C2)s1` (stereo unspecified), the Potency entry is “inactive”.
Consider `CCOc1ccc(/C=C/c2nc(C#N)c(NCCCOC)o2)cc1`, for which the Potency result is “inactive”.
In the case of `COc1cccc(N(CC(=O)N2CCCCCC2)S(C)(=O)=O)c1`, the Potency result was “inactive”.
For `O=C(Nc1nccs1)c1ccc(-c2ccc([N+](=O)[O-])cc2)o1`, the Potency entry was “inactive”.
As to `Cc1ccc(S(=O)(=O)Nc2nc3n(n2)C(c2ccccc2Cl)C=C(c2ccccc2)N3)cc1` (stereo unspecified), the Potency entry was “inactive”.
For the compound `CCn1nc(C(=O)NNC(=O)c2cc(Cl)ccc2OC)c2ccccc2c1=O`, the Potency was 39.8 µM (active).
Next, `CC(=O)c1ccc(N2CCN(C(=O)c3ccc(Cn4c(=S)[nH]c5ccc(N6CCOCC6)cc5c4=O)cc3)CC2)cc1`: “inactive”.
For the compound `CCCCOc1ccc(Br)cc1/C(C)=N/NC1=NCCN1`, the Potency was 22.4 µM (active).
For the compound `O=C(Oc1ccc(Cl)c2cccnc12)c1cccnc1`, the Potency entry is “inactive”.
Turning to `COC(c1ccccc1)(c1ccccc1)C(Oc1nc(C)cc(C)n1)C(=O)O` (stereo unspecified), the Potency entry was “inactive”.
Turning to `Cc1cccn2c(=O)c3cc(C#N)/c(=N\C(=O)c4ccncc4)n(CCCOC(C)C)c3nc12`, the Potency result is “inactive”.
Next, `Cc1ccc(C(C)(C)C)cc1S(=O)(=O)N1CC(=O)Nc2ccccc21`: “inactive”.
In the case of `C=CCn1c2ccccc2c(=O)c2cc(C#CC[C@@H](C)O)ccc21`, the Potency result was “inactive”.
Regarding `CCOC(=O)c1c(N)n(-c2ccc(CC)cc2)c2nc3ccccc3nc12`, the Potency entry is “inactive”.
Consider `Cc1ccc(-n2nc3c(=O)n(C(C)C(=O)NCCc4cccs4)nc(C)c3c2C)cc1` (stereo unspecified), for which the Potency entry is “inactive”.
As for `CC1(C)NC(=O)N(CC(=O)N2CCN(S(=O)(=O)c3cc(Cl)ccc3Cl)CC2)C1=O`, the Potency result is “inactive”.
In the case of `O=C(O)C(=O)/C(=C\c1cccc(Cl)c1)c1ccc2ccccc2n1`, the Potency entry was “inactive”.
As to `C=CCN1C(=O)/C(=C/c2ccc(OC)cc2)S/C1=N/c1nccs1`, the Potency entry is “inactive”.
Take `COc1ccc(C(=O)N/N=C/c2sc3ccccc3c2O)cc1`: the Potency entry is “inactive”.
In the case of `COc1ccc(-n2c3nc4ccccc4nc3c3c(=N)oc(C)nc32)cc1`, the Potency entry was “inactive”.
For the compound `CC(O)C(/N=C/C1=C(O)OC(C)(C)OC1=O)C(=O)O` (stereo unspecified), the Potency result is “inactive”.
In the case of `Cc1cc(-c2nc3cccnc3s2)ccc1NS(=O)(=O)c1cccs1`, the Potency result was “inactive”.
`CN(C)Cc1csc(NC(=O)Nc2ccccc2Oc2ccccc2)n1`: the Potency is 25.1 µM (active).
As to `O=C(Cc1ccc(Cl)cc1)N1CCc2ccccc2C1`, the Potency result is “inactive”.
Next, `CN(C)c1ccc(/C=N/NC(=O)c2ccc(Cn3cc(Br)cn3)o2)cc1`: “inactive”.
In the case of `CCC(=O)Oc1c(C(=O)CC)cc2c(C)cc(=O)oc2c1C`, the Potency result was “inactive”.
On to `COc1cc2c(cc1OC)C(c1ccc(-c3ccccc3Cl)o1)=NCC2`, for which the Potency is 39.8 µM (active).
As to `CC=Cc1cc2c(c(=O)o1)C(=O)C(O)C(C)O2` (stereo unspecified), the Potency is 29.9 µM (active).
In the case of `O=C(NCc1ccccc1)c1cnc2ccccc2c1O`, the Potency entry was “inactive”.
Turning to `Cc1nc2ccccc2nc1OCC(=O)Nc1ccc(F)cc1`, the Potency result is “inactive”.
In the case of `Cc1ccc(C(=O)c2coc3c2C(=O)C(=O)c2ccccc2-3)cc1`, the Potency was 39.8 µM (active).
`CC(=O)c1c(C)oc2ccc(N(C(C)=O)S(=O)(=O)c3ccc(Cl)c([N+](=O)[O-])c3)cc12`: the Potency was 31.6 µM (active).
With `Cc1ccc(S(=O)(=O)N2CCOCC2)cc1NC(=O)COC(=O)/C=C/c1ccco1`, the Potency result was “inactive”.
As for `Clc1ccc(OCCCNCc2ccccc2)c(Br)c1`, the Potency was 39.8 µM (active).
Next, `Cc1ccc(C2=CC(c3c(F)cccc3Cl)n3ncnc3N2)cc1C` (stereo unspecified): “inactive”.
Turning to `C=CCN1C(=O)/C(=C/N(C)C)S/C1=N\S(=O)(=O)c1cccs1`, the Potency result was “inactive”.
The result for `Cc1[nH]n(-c2nc(-c3ccc(Cl)cc3)cs2)c(=O)c1N=Nc1ccc(O)cc1` reads 26.7 µM (active); that for `Cc1ccc(S(=O)(=O)c2cc3ccccc3nc2N)cc1`, “inactive”.
Next, `CN(C)CCOC1(Cc2ccc(F)cc2)CCC(C(C)(C)C)CC1` (stereo unspecified): 21.2 µM (active); `Cc1ccn2c(NCc3ccccc3)c(-c3cccs3)nc2c1`: “inactive”.
As for `C=CC[C@H](CC(=O)N[C@H](CO)Cc1ccccc1)C(=O)N[C@@H](COC(=O)[C@@H](CC=C)CC(=O)OC(C)(C)C)Cc1c[nH]c2ccccc12`, the Potency is 25.1 µM (active).
The result for `O=C(c1ccccc1)c1ccccc1N1C(=O)C=CC1=O` reads 23.8 µM (active); that for `COC(=O)C1=C(C)N(Cc2ccccc2)C(NCc2cccc(C(F)(F)F)c2)=N[C@H]1c1cccc(F)c1`, 17.8 µM (active); that for `CCCOc1ccc(C(=O)C(CCC(CNCC)C(=O)c2ccc(OCCC)cc2)CNCC)cc1` (stereo unspecified), 22.4 µM (active).
With `CCn1c(=N)c(C(=O)NC2CCCCC2)cc2c(=O)n3cc(C)ccc3nc21`, the Potency entry is “inactive”.
With `Nc1cccc2c1C(=O)N(C(=O)c1cccc(S(=O)(=O)N3CCCC3)c1)C2=O`, the Potency result is “inactive”.
Turning to `CN(C)c1nc(NC(C)(C)C)nc(SCC(=O)Nc2ccccc2)n1`, the Potency result is “inactive”.
Consider `Cn1nc(C(=O)Nc2cccc(S(=O)(=O)N3CCCC3)c2)c2ccccc2c1=O`, for which the Potency result was “inactive”.
With `O=C(CSc1c2c(nc3ccc(Cl)cc13)CCCC2)NCCCN1CCOCC1`, the Potency is 35.5 µM (active).
As to `Cc1ccc(-c2cc(-c3ccco3)c3c(N)c(C(=O)NN)oc3n2)cc1`, the Potency entry was “inactive”.
With `COC(=O)/C=C\C(=O)Nc1cccc([N+](=O)[O-])c1`, the Potency is 31.6 µM (active).
Turning to `COc1ccc(C2CC(c3ccccc3)=NN2c2ccc(S(N)(=O)=O)cc2)cc1` (stereo unspecified), the Potency entry is “inactive”.
As to `O=C(c1coc(=O)c(Br)c1)N1CCC(C(O)(c2ccccc2)c2ccccc2)CC1`, the Potency entry is “inactive”.
In the case of `O=C(O)c1ccc2c(c1)C(=O)N(c1ccc(/C=C/C(=O)c3ccccc3)cc1)C2=O`, the Potency entry is “inactive”.
Next, `CCCCc1c(-c2ccc(F)cc2F)ncn1CCc1ccccc1OC`: 35.5 µM (active); `COc1ccc(CNCCC(c2ccc3c(c2)OCO3)c2ccccc2OC)cc1` (stereo unspecified): 22.4 µM (active); `CO/C(O)=C1\C(C)=NC2=C(C(=O)CC(C)(C)C2)C1c1cnn(C)c1C` (stereo unspecified): “inactive”.
With `O=C(COC(=O)C1CC(=O)N(Cc2ccccc2)C1)Nc1cccc([N+](=O)[O-])c1` (stereo unspecified), the Potency result was “inactive”.
`Cc1cc(C)c(OCCCCNCc2ccccc2)c(Cl)c1`: the Potency was 39.8 µM (active).
The result for `Cc1nn2c(-c3ccc(F)cc3)ccnc2c1Cl` reads “inactive”; that for `CCCn1c(=O)c(C(=O)Nc2ccccc2C)c(O)c2ccccc21`, “inactive”.
As to `O=C(Cn1c(=O)oc2ccc(Cl)cc21)NC1CCCCC1`, the Potency result was “inactive”.
As for `Cc1ccc2[nH]c(CSc3nc(C)cc(C)c3C#N)nc2c1`, the Potency result was “inactive”.
In the case of `COc1ccc(C(=O)COC(=O)/C=C/c2ccco2)cc1F`, the Potency result is “inactive”.
Next, `Cc1cc(C(=O)Nc2ccc(S(=O)(=O)N3CCOCC3)cc2)c(C)o1`: “inactive”; `CCOc1ccc2nc(O)c(CN(Cc3cccs3)Cc3nnnn3C(C)(C)CC)cc2c1`: 35.5 µM (active).
